Pf growth 96h = P. falciparum growth inhibition at 96 hour, primary screen for plastid delayed-death inhibitors; Potency, µM (titrated, usually from 28.7 µM), inactives show top-dose activity change, negative = inhibition, usual class: inhibitors; P. falciparum luciferase reporter growth, 96 h; 320,000 compounds, 6.9% hits; note: % is set by controls: 0 for no effect and ±100 for the full control effect
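Infected RBCs, 2% Hct / 0.05% parasitemia final; luciferase-reporter P. falciparum; cpd 96 h, 37 C, 5% CO2; luciferase detection reagent; luminescence.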
NS1 inh = inhibitors of influenza NS1 protein function. Potency, µM (titrated, usually from 46.1 µM), without a hit: at the top dose activity, positive = more growth. 270,000 compounds, 0.4% hits; calls by dose curve; note: actives are rising curves; nearly all actives have a fitted effect of over 50% in size
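Growth recovery, yeast-based: influenza A NS1 expressed in S. cerevisiae causes slow growth, and suppressors are detected by OD600. The parent strain without NS1 is used as positive control.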
Pf growth 48h = P. falciparum growth inhibition at 48 hours (one generation). Potency, µM (titrated, usually from 28.7 µM), for inactives: at the top dose activity change, negative = inhibition, hits mostly inhibitors. AID 504832. P. falciparum luciferase growth in erythrocytes, 48 h. 310,000 compounds, 5.9% hits; note: % is set by controls: 0 for no effect and ±100 for the full control effect
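First compound was added to culture medium, then infected red cells at 0.1% parasitemia and 2% hematocrit (final). After incubation at 37 C under 5% CO2, luciferase detection reagent was dispensed and light output recorded.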
VACV mCherry inh = inhibitors of vaccinia virus infection (mCherry reporter signal); Potency, µM (top dose mostly 36.5 µM), for the others: at the highest dose activity change, negative = inhibition, usual class: inhibitors; AID 720579; 310,000 compounds, 0.63% hits; Vaccinia virus mCherry reporter infection, fluorescence; calls by dose curve; tested in A549 cells; note: % is set by controls: 0 for no effect and ±100 for the full control effect; nearly all actives have a fitted effect of over 35% in size
HCV inh = HCV inhibition. Huh7.5.1 HCVcc-Cre infection, luciferase reporter, 44 h. AID 651820. Potency, µM (top dose mostly 41.8 µM), for inactives: top-dose activity change, negative = inhibition, usual class: inhibitors. 340,000 compounds, 3.4% hits; note: % is set by controls: 0 for no effect and ±100 for the full control effect
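1,000 cells/well; 4 h culture; + compound; + HCVcc-Cre (~0.5 moi); 44 h; luciferase substrate, RT 15 min; read 15 sec.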
Vaccinia Venus = vaccinia inhibition (Venus reporter); Vaccinia virus Venus reporter expression, fluorescence; Potency, µM (titrated, usually from 36.5 µM), without a hit: at the highest dose activity change, negative = inhibition, usual class: inhibitors; 330,000 compounds, 0.46% hits; AID 720580; calls by dose curve; tested in A549 cells; note: % is set by controls: 0 for no effect and ±100 for the full control effect; nearly all actives have a fitted effect of over 30% in size
* hit, by the source's call; i = inactive; ? = inconclusive; . = no result given; [ ] = another dose, or the depositor's remark. Most compounds without a hit are left out; they make up all but 11% or so of the library. Unless noted, calls come from the whole dose curve; as a rule, active = well fitted inhibition curve with a large enough effect; inconclusive = small, poorly fitted or top-dose-only effect, or another doubt; inactive = no such curve, though single readings can be large or run the other way. Potency is the fitted concentration of half-maximal effect.

SMILES	Pf growth 96h	NS1 inh	Pf growth 48h	VACV mCherry inh	HCV inh	Vaccinia Venus
CCN(C(=O)CSc1nc2c(cnn2-c2ccccc2)c(=O)[nH]1)C1CCS(=O)(=O)C1 (stereo not drawn)	?	8%	?	i	23%	-6%
COc1ccc(-c2cc(CNC(=O)CCl)on2)cc1	1.5µM*	9%	2.9µM*	.	?	8.9µM*
Cn1cnc2nc(Cl)nc(Cl)c21	.	.	.	?	32µM*	?
CC(OC(=O)c1ccc2ccccc2c1)C(=O)N(C)Cc1ccccc1 (stereo not drawn)	13%	.	?	.	?	.
Cc1c(CCC(=O)O)c(=O)oc2c(C)c3occ(-c4ccc(Br)cc4)c3cc12	12%	-3%	0%	-24%	8%	-28%
c1ccc(CSc2ncn[nH]2)nc1	5.2µM*	-1%	6%	-2%	8%	3%
Cc1ccc(NC(=O)N2C(=O)C3(OCCO3)c3ccccc32)cc1	6.6µM*	-5%	103%	.	-1%	-16%
CCc1ccc2c(c1)C1(NN=C(c3cccc4ccccc34)S1)C(=O)N2 (stereo not drawn)	-21%	?	2.9µM*	.	?	.
Cc1ccccc1OCCn1c(=S)[nH]c2ccccc21	3%	-2%	?	?	3%	-8%
COc1cc2nc(Nc3ccc(C)c(Cl)c3)nc(N)c2cc1OC	41%	-3%	0.59µM*	?	?	?
O=Cc1s/c(=N\S(=O)(=O)c2ccccc2)n(CCCCl)c1Cl	1%	4%	4%	?	4.5µM*	?
CCn1cc(S(=O)(=O)c2ccc(Cl)cc2)c(=O)c2cc(OC)ccc21	37%	4%	-17%	-5%[7.34 µM]	?	4%[7.34 µM]
CCOC(=O)N1CCC(Nc2c(Nc3cccc(CC)c3)c(=O)c2=O)CC1	?	-8%	10µM*	.	?	.
CCOC(=O)c1c(NC(=O)CSc2nnnn2C)sc(C)c1-c1ccc(C)cc1	2.3µM*	0%	8.3µM*	.	?	.
CCOC(=O)N1CCC(NC(=O)c2ccc3c(c2)N=C(CC)c2ccccc2S3)CC1	?	12%	?	-17%[7.34 µM]	10µM*	-9%[7.34 µM]
CC(C)(C)OC(=O)N[C@@H](C(=O)OC(C)(C)C)c1ccc2c(c1)OCO2	?	.	?	0%	-13%	-10%
O=C(NCc1ccco1)c1ccc(Cn2c(=O)c3sccc3n(Cc3cccc(F)c3)c2=O)cc1	2.6µM*	?	.	11%	?	-6%
CCOC(=O)N1CCC(NC(=O)C(NS(=O)(=O)c2cccc3nsnc23)c2ccccc2)CC1 (stereo not drawn)	?	.	-8%	.	12%	.
c1ccc(CN2CCC3(CCCc4ccccc43)CC2)cc1	?	-18%	?	-14%	?	-28%
COc1ccc(C(=O)NNC(=O)c2ccc3ccccc3n2)cc1	-8%	.	-29%	11µM*	?	?
CCOC(=O)c1c(NC(=O)CN2CCN(S(=O)(=O)c3cc(Cl)ccc3Cl)CC2)sc(C(=O)N(C)C)c1C	.	.	.	.	11µM*	.
CC(c1ccccc1)n1c(-c2cccs2)nc2c(c(=O)c3ccccc3n2C)c1=O (stereo not drawn)	-5%	1%	9.3µM*	-1%	14µM*	-11%
CN(C)c1nc2c(c(=O)[nH]c(=O)n2C)n1CCOc1ccccc1	0%	-3%	-22%	.	-7%	.
CN(C1CCCCC1)S(=O)(=O)c1ccc2c(c1)c(=O)c(C(=O)NCc1ccc(F)cc1)cn2C	.	.	.	-18%	.	3%
O=C(Nc1nc2ccc(Cl)cc2s1)C1CCCO1 (stereo not drawn)	30%	-15%	.	.	-24%	-21%
O=C(NC1CCCN(Cc2ccc(Cl)cc2)C1)c1cccc(N2CCCC2=O)c1 (stereo not drawn)	71%	18%	-13%	-7%	-31%	-20%
COCCN(C(=O)C1CCN(C(=O)c2ccccc2C)CC1)c1c(N)n(CC(C)C)c(=O)[nH]c1=O	-12%	.	8%	-7%	36%	-10%
Cc1ccc(S(=O)(=O)NCCn2c(C)cc3ccccc32)cc1	5%	4%	?	.	.	.
COC(=O)CCC(C)C1CCC2C3CCC4CC(O)CCC4(C)C3=CC(=O)C12C (stereo not drawn)	.	.	.	-23%	?	-20%

Screening data from PubChem.
